Source: ChEMBL document CHEMBL1201862, “PubChem BioAssay data set” (2004)
Among all 350,000 compounds or so, about 31,000 (8.9%) were called active. About 15% were inconclusive and are not listed. The calls are words filed in the database; no cut-off is given here. The full list was thinned out, with actives kept by preference.

molecular target: T1, Histone-lysine N-methyltransferase EHMT2 (Homo sapiens) (UniProt Q96KQ7); assay: qHTS Assay for Inhibitors of Histone Lysine Methyltransferase G9a. [Related pubchem assays (depositor defined):AID504404]; type: functional
T1 sequence (whole entry): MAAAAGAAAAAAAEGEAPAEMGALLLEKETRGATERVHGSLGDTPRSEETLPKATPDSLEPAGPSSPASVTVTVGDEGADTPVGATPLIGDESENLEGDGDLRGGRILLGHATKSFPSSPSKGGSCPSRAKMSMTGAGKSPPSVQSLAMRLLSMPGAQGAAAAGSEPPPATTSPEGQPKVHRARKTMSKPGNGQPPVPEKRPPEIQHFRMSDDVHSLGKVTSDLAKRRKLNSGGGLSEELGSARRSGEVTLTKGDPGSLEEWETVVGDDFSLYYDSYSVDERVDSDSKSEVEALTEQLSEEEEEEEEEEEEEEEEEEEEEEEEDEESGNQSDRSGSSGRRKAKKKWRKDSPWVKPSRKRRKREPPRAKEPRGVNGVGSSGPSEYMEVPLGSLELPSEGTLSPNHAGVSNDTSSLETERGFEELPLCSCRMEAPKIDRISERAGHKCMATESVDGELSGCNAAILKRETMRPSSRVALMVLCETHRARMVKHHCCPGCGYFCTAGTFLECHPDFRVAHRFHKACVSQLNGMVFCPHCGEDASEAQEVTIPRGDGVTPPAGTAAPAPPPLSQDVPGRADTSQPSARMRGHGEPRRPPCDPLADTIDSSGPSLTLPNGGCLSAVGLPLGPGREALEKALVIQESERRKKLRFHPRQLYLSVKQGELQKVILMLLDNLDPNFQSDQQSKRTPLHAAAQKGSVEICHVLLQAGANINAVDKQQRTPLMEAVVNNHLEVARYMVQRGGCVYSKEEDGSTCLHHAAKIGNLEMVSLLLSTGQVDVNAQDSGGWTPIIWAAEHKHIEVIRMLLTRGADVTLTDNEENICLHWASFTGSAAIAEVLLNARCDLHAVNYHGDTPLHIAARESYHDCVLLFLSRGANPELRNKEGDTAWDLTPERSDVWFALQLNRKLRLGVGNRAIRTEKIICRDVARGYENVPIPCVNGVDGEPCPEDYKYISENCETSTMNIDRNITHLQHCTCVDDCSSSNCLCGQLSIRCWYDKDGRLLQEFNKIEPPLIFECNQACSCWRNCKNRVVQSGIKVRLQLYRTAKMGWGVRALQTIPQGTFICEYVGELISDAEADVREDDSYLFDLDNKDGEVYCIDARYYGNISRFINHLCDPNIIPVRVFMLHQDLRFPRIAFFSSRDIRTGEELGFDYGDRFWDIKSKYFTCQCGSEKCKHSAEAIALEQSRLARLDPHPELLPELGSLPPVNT

Row | Compound | Potency
1 | Cl[Te]1(Cl)OCCO1 | 7.94 µM (active)
